Assay results taken from PubChem BioAssay AID1851 (National Center for Advancing Translational Sciences (NCATS), 2009).
“And” between values parts separate entries of the source, which are not always exact repeats. Equal values may be shown once. Hit rate of the full screen: of about 16,000 compounds, about 4,000 (25%) were called active. Another 26% or so got no clear call; they are omitted. The call rests on the fitted dose curve; in most records, active means well fitted curve in the direction sought with a large enough effect; inconclusive means small, poorly fitted or top-dose-only effect, or effect the other way; inactive means no such curve, though single readings can be large or run the other way. Only a sample is shown.

Biological target: Cytochrome P450 2C9 (Homo sapiens) (UniProt P11712)
Assay: Cytochrome panel assay with activity outcomes
Settings: recombinant CYP, pro-luciferin dealkylation, luminescence, p450-cyp2c9; series mostly up to 57.1 µM; activity, negative = inhibition: at the top concentration
On the % scale 0 is the no-effect control and ±100 the full control effect.

Cytochrome P450 2C9 (Homo sapiens), sequence (P11712 whole entry, looked up): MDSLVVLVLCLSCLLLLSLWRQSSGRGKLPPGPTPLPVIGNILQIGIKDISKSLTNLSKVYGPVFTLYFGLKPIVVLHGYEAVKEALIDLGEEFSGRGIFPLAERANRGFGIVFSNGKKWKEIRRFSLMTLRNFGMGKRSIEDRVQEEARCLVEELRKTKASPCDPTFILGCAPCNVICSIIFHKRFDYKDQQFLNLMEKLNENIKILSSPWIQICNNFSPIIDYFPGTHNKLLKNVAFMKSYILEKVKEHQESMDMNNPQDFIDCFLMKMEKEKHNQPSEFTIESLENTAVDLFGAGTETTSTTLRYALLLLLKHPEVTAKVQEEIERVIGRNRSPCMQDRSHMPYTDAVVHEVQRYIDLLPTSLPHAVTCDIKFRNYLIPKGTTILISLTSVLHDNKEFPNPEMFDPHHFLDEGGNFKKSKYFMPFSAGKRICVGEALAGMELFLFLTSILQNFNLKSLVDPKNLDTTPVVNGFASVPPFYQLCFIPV

| SMILES | activity, negative = inhibition | AC50 |
| --- | --- | --- |
| N[C@H](CCC(=O)N[C@H](CSN=O)C(=O)NCC(=O)O)C(=O)O | – | 5.01 µM (active) |
| CC(C)(C)c1ccc(C(=O)NCc2ccc(Cl)cc2)cc1 | 9% (inactive) | – |
| Cc1cc(NC(=O)CSc2nc3ccsc3c(=O)n2Cc2ccccn2)n[nH]1 | – | 28.2 µM (active) |
| CON(C)C(=O)c1nnc2c3ccccc3n(S(=O)(=O)c3ccc(C)cc3)c2n1 | 12.1% [at 11.4 µM] (inactive) and -11.7% [at 11.4 µM] (inactive) | – |
| CN(C)C(=O)c1ccc(-c2ccc3ncnc(N4CCOCC4)c3c2)cc1 | 20.2% [at 2.29 µM] (inactive) | – |
| COc1ccccc1NC(=O)CCc1c(C)[nH]c(=O)c(C#N)c1C | -3.94% (inactive) | – |
| COc1cc2c3c(c1OC)C1(C=CC(=O)C=C1)CC3N(C(=O)c1ccccc1)CC2 (configuration not stated) | – | 3.16 µM (active) |
| COc1cccc(NC(=O)C2c3cc(OC)c(OC)cc3C(=O)N(C)C2c2cccnc2)c1 (configuration not stated) | -19.8% (inactive) | – |
| Cc1ccc(-n2c(-c3cc(C)n(C)n3)n[nH]c2=S)cc1 | 5.76% (inactive) | – |
| COc1ccc2[nH]c(-c3ccccc3)c(CCNC(C)=O)c2c1 | – | 15.8 µM (active) |
| O=C(O)[C@@H]1CCCN1 | 1.2% [at 11.4 µM] (inactive) | – |
| C=CCN(CC=C)C(=S)Nc1ccccc1 | -11.8% (inactive) | – |
| CCCC[C@@H]1C[C@H]1C(NC(=O)c1ccc(-c2ccccc2)cc1)c1ccc(-c2ccccc2)cc1 (some centres not stated) | 8.19% (inactive) | – |
| O=C(NC(N1CCCC1)C(Cl)(Cl)Cl)c1ccccc1 (configuration not stated) | -51.1% (inactive) | – |
| CCOC(=O)C[C@@H](C(=O)OCC)[C@@H]1CCCCC1=O | 19.8% [at 11.4 µM] (inactive) | – |
| COc1ccc(COC(=O)N/N=C(\C)CC(=O)Nc2c(C)cc(C)cc2C)cc1 | – | 14.1 µM (active) |
| O=C(NCc1cccnc1)/C(=C/c1ccc(-c2cccc(Cl)c2)o1)S(=O)(=O)c1ccccc1 | – | 6.31 µM (active) |
| CN(C)CCNC(=O)c1cc(Br)ccc1Cl | 21.3% (inactive) | – |
| O=c1c(-c2cccs2)nc2cnc(Oc3cccc(Cl)c3)nc2n1C[C@H]1CCCO1 | – | 3.16 µM (active) |
| C/C(CCN1CCCCc2nc(C)c(C)cc21)=N\OC[C@@H](C)[C@H](OCc1ccccc1)C(C)C | -7.17% [at 11.4 µM] (inactive) | – |
| CN(C)c1ccc(-c2cncnc2Nc2ccccc2)cc1 | -6.76% [at 2.29 µM] (inactive) | – |
| Cn1nc(-c2ccc(N3CCOCC3)c(NS(=O)(=O)c3ccc(Cl)cc3)c2)c2ccccc2c1=O | – | 1 µM (active) |
| COc1ccc(N(C(=O)COc2ccccc2OC)S(=O)(=O)c2ccc(C)cc2)cc1 | – | 1 µM (active) |

| SMILES | activity, negative = inhibition | AC50 |
| --- | --- | --- |
| O=C(NC(=S)Nc1nc(-c2ccc(Br)cc2)cs1)c1cccnc1 | -6.99% (inactive) | – |
| CC1(CCC#N)N=C(SCCC#N)N(c2ccccc2)C1=O (configuration not stated) | -16.7% (inactive) | – |
| CC(Oc1ccccc1)c1ccnn1S(=O)(=O)c1ccccc1 (configuration not stated) | – | 4.47 µM (active) |
| Cc1cc(=O)oc(C)c1C(=O)N1CCCCC1 | 1.7% (inactive) | – |
| Oc1ccc(-c2[nH]ncc2-c2ccc(Cl)cc2)c(O)c1 | – | 0.794 µM (active) |
| COc1cccc(-c2[nH]nc3c2C(c2ccsc2)C(C#N)=C(N)O3)c1 (configuration not stated) | – | 2.51 µM (active) |
| Cc1c(CCO)c(=O)n(C)n1C(=O)c1ccc(F)cc1 | 55% (inactive) | – |
| Cc1cc(-c2ccc(/C=N/n3cnnc3)o2)c([N+](=O)[O-])cc1C | – | 2.51 µM (active) |
| Cc1ccc(CC(=O)N2CCN(c3cccc(C(F)(F)F)c3)CC2)cc1 | – | 14.1 µM (active) |
| Cc1noc(C)c1-c1nccc(NCc2cccs2)n1 | -12.6% [at 2.29 µM] (inactive) | – |
| O=C(N/N=C1/C[C@@H](O)[C@@H](O)[C@@H]2[C@H]3C(=O)N(c4ccc(F)cc4F)C(=O)[C@@H]3CC[C@H]12)OCc1ccccc1 | -11.6% [at 11.4 µM] (inactive) | – |
| CCSc1nnc(NC(=O)Cc2ccccc2OC)s1 | -20.3% (inactive) | – |
| Cc1nc2cnc(N3CCNCC3)nc2n(Cc2cccs2)c1=O | 0.901% (inactive) | – |
| CC1CCc2c(C(=O)Nc3nccs3)csc2C1 (configuration not stated) | – | 3.16 µM (active) |
| CO[C@@H]1COC(=O)CC=C[C@@H](C)[C@@H]2C=C[C@H](O)[C@@H](COC(=O)[C@H](C)NC(=O)CC=C[C@H]1C)O2 | -4.45% [at 11.4 µM] (inactive) | – |
| C/C(CC(=O)NC1CCCC1)=N\NC(=O)Cc1cccs1 | -10.1% (inactive) | – |
| COC(=O)[C@@]1(Cc2ccc(F)cc2)[C@H]2c3cc(C(=O)N4CCCC4)n(Cc4c(CO)[nH]cc(C)c4=O)c3C[C@H]2CN1C(=O)c1ccccc1 | – | 10 µM (active) |
| N#Cc1cccc(NC(=O)N2CCCC3(CCN(C(=O)c4cnccn4)CC3)C2)c1 | 3.77% (inactive) | – |
| O=C(Nc1ccccc1C(=O)O)c1ccc2ccccc2n1 | – | 8.91 µM (active) |
| Cn1cc(-c2nc3cncnc3n(Cc3ccccc3Cl)c2=O)c2ccccc21 | – | inactive |
| N#C/C(=C\c1cc(Cl)cc(Cl)c1O)C(=O)NC1CCCCC1 | – | 12.6 µM (active) |
| CCCCCn1c(=O)c(C(=O)c2ccccc2)nc2ccccc21 | – | 14.1 µM (active) |
| CCCC(=O)Nc1ccc(C(=O)NNC(=S)NC(=O)c2cccs2)cc1 | – | 20 µM (active) |

| SMILES | activity, negative = inhibition | AC50 |
| --- | --- | --- |
| C#CCSc1nncn1C(=O)/C=C/c1ccccc1 | – | 3.98 µM (active) |
| CO[C@@H]1COC(=O)C/C=C\[C@H](C)[C@H](OC)COC(=O)[C@H]2CCCN2C(=O)C/C=C\[C@H]1C | 13.8% [at 11.4 µM] (inactive) | – |
| N#Cc1ccc(CN2CCC3(CC2)CCN(C(=O)c2cc(C(F)(F)F)cc(C(F)(F)F)c2)CC3)cc1 | -20.2% (inactive) | – |
| O=C(CSc1nc2ccccc2s1)Nc1nccs1 | -21% (inactive) | – |
| CCCn1nc2cc(C(=O)NCc3ccccc3OC)ccc2c1OCC | -4.13% (inactive) | – |
| COc1cccc(-c2ccc3ncnc(NC4CC4)c3c2)c1 | -17.4% [at 2.29 µM] (inactive) | – |
| Cc1c(Br)c([N+](=O)[O-])nn1CC(=O)NCc1ccccn1 | -8.45% (inactive) | – |
| CC(=O)NCCNc1ncncc1-c1ccccc1C(F)(F)F | -11.4% [at 2.29 µM] (inactive) | – |
| CCOC(=O)C1CCCN(C(=O)CCCOc2cc(=O)n(C)c3ccccc23)C1 (configuration not stated) | 73.9% (inactive) | – |
| Cc1cccc(CNc2ccnc(-c3ccoc3)n2)c1 | -14.6% [at 2.29 µM] (inactive) | – |
| COc1ccc(NC(=O)c2ccc(-c3ccc(-c4noc(C)n4)cc3C)cc2)cc1OCCN(C)C | -5.88% (inactive) | – |
| COC(=O)c1sccc1NC(=O)c1cc(-c2ccc(C)cc2)nc2ccccc12 | – | 3.98 µM (active) |
| O=C1C(Cc2ccccc2)SC(=Nc2ccccc2)N1c1ccccc1 (configuration not stated) | – | 15.8 µM (active) |
| C/C(CCC(=O)OC[C@@H]1O[C@H](C#Cc2ccccc2)C=C[C@@H]1Oc1ccc(C)cc1)=N/OC[C@@H](C)[C@H](OCc1ccccc1)C(C)C | 12.5% [at 11.4 µM] (inactive) | – |
| N[C@@H](CCCP(=O)(O)O)C(=O)O | -6.04% (inactive) | – |
| CCOC(=O)CN1C(=O)Nc2ccc(Br)cc2C1c1ccccc1 (configuration not stated) | – | 6.31 µM (active) |
| CC(=O)Nc1ccc(Nc2ncnc3c2cnn3-c2ccccc2)cc1 | – | 0.891 µM (active) |
| COc1ccc(C(O)P(=O)(OC(C)C)OC(C)C)cc1OC (configuration not stated) | – | 7.94 µM (active) |
| CC(C)NC(=O)N1CCCC2(CCN(C(=O)c3cccc(F)c3)CC2)C1 | 24.4% (inactive) | – |
| Cc1cc(=O)[nH]c(-n2[nH]c(C)cc2=O)n1 | -7.66% (inactive) | – |
| O=C(O)C(Cl)(c1ccccc1)c1ccccc1 | -22.8% [at 11.4 µM] (inactive) | – |
| CN1CCN(c2ncnc3ccc(-c4ccccc4Cl)cc23)CC1 | -20.9% [at 2.29 µM] (inactive) | – |
| COc1ccc(NC(=O)CSc2nnc(C3CC3)n2-c2ccccc2)cc1 | – | 10 µM (active) |

| SMILES | activity, negative = inhibition | AC50 |
| --- | --- | --- |
| COc1cccc(NC(=O)CSc2nc3ccccc3cc2Cc2ccccc2)c1 | – | 6.31 µM (active) |
| CCCNC(=S)Nc1ccc(Br)cc1 | – | 14.1 µM (active) |
| O=C(COc1ccccc1)Nc1cc(C(F)(F)F)ccc1N1CCCC1 | – | 14.1 µM (active) |
| CC=C(/C(=C/C)c1ccc(O)cc1)c1ccc(O)cc1 | – | 0.794 µM (active) |
| Nc1nonc1-n1nncc1-c1ccccc1 | -0.506% (inactive) | – |
| CCOC(=O)CC(NC(=O)c1cccs1)c1ccc(OCC)cc1 (configuration not stated) | – | 3.55 µM (active) |
| Cc1cccc2nc(C(F)(F)F)nc(=O)n12 | -45.6% (inactive) | – |
| COc1ccc(N2CCN(CCNC(=O)c3c(C)cc(=O)oc3C)CC2)cc1 | -17.3% (inactive) | – |
| COCCn1c(=O)c(-c2ccc(OC)cc2)nc2cnc(Nc3cccc(OC)c3)nc21 | -14.5% (inactive) | – |
| CC1(C)CC(=O)C/C(=N/NC(=O)CCCOc2ccc(Cl)cc2Cl)C1 | 17.7% (inactive) | – |
| O=S(=O)(c1ccccc1)N1CCC2(CC1)CN(Cc1ccccc1)C2 | 1.78% (inactive) | – |
| Nc1nc(Nc2ccccc2)nc2c1ncn2[C@@H]1O[C@@H](CO)[C@H](O)[C@@H]1O | -3.52% (inactive) | – |
| Cc1ccc(C(C(=O)NC2CCCCC2)N2CCN(C(=O)c3ccco3)CC2)cc1 (configuration not stated) | -17.6% (inactive) | – |
| O=C(O)c1ccc(C(=O)O)c(C(=O)O)c1.[NH-][C@@H]1CCCC[C@@H]1[NH-].[Pt] | 0.225% [at 11.4 µM] (inactive) | – |
| C[C@@](N)(Cc1ccc(O)cc1)C(=O)O | – | inactive |
| O=C(c1cc(C(F)(F)F)cc(C(F)(F)F)c1)N1CCC[C@@]2(CCN(c3ncccn3)C2)C1 | -1.16% (inactive) | – |
| COCCNc1ccnc(-c2ccccc2CN(C)C)n1 | 0.0079% [at 2.29 µM] (inactive) | – |
| COC(=O)c1c(-c2ccccc2)csc1NC(=O)CSc1ncnc2sc(C)c(C)c12 | – | 1.26 µM (active) |
| CN1CCN(c2ncncc2-c2ccc(C(=O)N(C)C)cc2)CC1 | 16.3% [at 2.29 µM] (inactive) | – |
| N#Cc1ccccc1-c1ccc2ncnc(N3CCNCC3)c2c1 | 26.5% [at 2.29 µM] (inactive) | – |
| CCCc1c(OCCCOc2ccc(OCC(=O)O)cc2)ccc(C(C)=O)c1O | – | 10 µM (active) |
| O=C1S/C(=C/c2ccc(N3CCOCC3)o2)C(=O)N1Cc1ccc(F)cc1 | -19.5% (inactive) | – |
| O=C(O)c1ccccc1C(=O)NNc1ccc(Cl)cc1 | -11.7% (inactive) | – |
